Test [1] deals with Albumin (Bos taurus) (UniProt P02769). Description: compounds binding labelled BSA control protein – biochemical, small-molecule microarray, Alexa647 label, 635/667 nm fluorescence, artefact control for SMM control protein annotation, profiling panel (AID 1118).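 Further: score merges 667 nm emission intensity and signal-to-noise per printed compound spot.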 Conditions: BSA-A647 binding, fluorescence 635 nm, higher = more signal.
The nature of test [2]: probe aXIP binding to arrayed compounds – biochemical, NeuroSMM set, 635/667 nm fluorescence, primary screen (AID 1119).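 Further: probe is the protein aXip251-270 applied at 1 µg/mL to compound-printed slides; binding of probe to printed compounds measured as 667 nm fluorescence plus signal to noise.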 To be noted: small-molecule microarray, higher = more signal, called active from +8 up or from −8 down.
Test [3] can be described thus: probe aNOTCH3 binding on compound microarray – biochemical, small-molecule microarray, 635/667 nm fluorescence, primary screen (AID 1120).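 Further: probe is a biotin-tagged antibody raised against NOTCH3 rather than NOTCH3 protein; score merges spot fluorescence near 667 nm with spot signal to noise.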 Conditions: higher = more signal.
The nature of test [4]: probe aNOTCH2 binding on compound microarray – biochemical, small-molecule microarray, 635/667 nm fluorescence, primary screen (AID 1121).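 Further: score merges feature fluorescence read at 667 nm with its signal to noise.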 To be noted: higher = more signal.
Test [5] addresses Carbonic anhydrase 2 (Homo sapiens) (UniProt P00918). As to the kind of experiment: compounds binding carbonic anhydrase 2 – biochemical, small-molecule microarray, Alexa647-labelled CAII, profiling panel (AID 1122). Conditions: CAII-A647 binding fluorescence, higher = more signal.
Test [6] can be described thus: COS7 lysate on small-molecule microarray, probe aHis, 635 nm (AID 1123).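 Further: z-score combines 667nm fluorescence intensity with signal-to-noise per printed compound spot.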 To be noted: COS7 cell lysate, fluorescence, higher = more signal.
Test [7] is described as follows: probe aLAP1 signal on lysate-treated microarray – cell lysate, small-molecule microarray, COS7 lysate, primary screen (AID 1124).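 Further: lysate comes from COS7 cells expressing LAP1 and is applied at 0.3 µg/mL; score merges spot fluorescence near 667 nm with signal-to-noise over triplicate slides.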 To be noted: probe aLAP1, fluorescence, higher = more signal.
For test [8], the system named is Sam68 (KHDRBS1). Description: compounds binding KHDRBS1 protein – biochemical, small-molecule microarray, 635 nm fluorescence, primary screen (AID 1125).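 Further: score merges 667 nm channel intensity with signal to noise over triplicate slides.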 To be noted: higher = more signal.
In test [9] the test system is Chordin-like protein 2 (CHRDL2). Description: compounds binding chordin-like 2 – biochemical, small-molecule microarray, 635 nm fluorescence, primary screen (AID 1126).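 Further: printed compound slides probed with Chrdl2 protein at 4 µg/mL for 1 h at 4 C; score merges 667 nm emission intensity with signal to noise over three replicate slides.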 Conditions: fluorescence 635 nm, higher = more signal.
The target in test [10] is Concanavalin-A (Canavalia ensiformis) (UniProt P02866). As to the kind of experiment: compounds binding concanavalin A lectin – biochemical, small-molecule microarray, Alexa647 label, 635 nm, artefact control for SMM control protein annotation, primary screen (AID 1127).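 Further: z combines 667 nm emission intensity with signal-to-noise across three replicate slides.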 Conditions: ConA-A647 binding fluorescence, higher = more signal.
Test [11] is described as follows: compounds binding Alexa647 anti-His antibody – biochemical, small-molecule microarray, 635 nm fluorescence, artefact control for SMM control protein annotation, primary screen (AID 1128).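 Further: score merges feature fluorescence with signal-to-noise for each printed compound spot.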 Conditions: higher = more signal.
Test [12] has as its system Human papillomavirus type 1a E7 protein (residues 1-88). Description: HPV1a E7 small-molecule binders, primary screen, biochemical, small-molecule microarray, residues 1-88, 635 nm (AID 1129). To be noted: small-molecule microarray binding, fluorescence 635 nm; higher = more signal.
The target of test [13] is Focal adhesion kinase 1 (Homo sapiens) (UniProt Q05397). As to the kind of experiment: PTK2 protein binding on printed compound slides – biochemical, small-molecule microarray, 635/667 nm fluorescence, BSA, DTT, primary screen (AID 1130).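 Further: composite of spot emission at 667 nm and signal to noise over triplicate slides.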 Conditions: 635 nm fluorescence, higher = more signal.
Test [14] deals with Fibrinogen (Alexa647-labelled). As to the kind of experiment: Alexa647-fibrinogen binding to printed small molecules – biochemical, small-molecule microarray, 635/667 nm fluorescence, artefact control for SMM control-protein annotation, profiling panel (AID 1131).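 Further: z-score merges 667 nm fluorescence with per-spot signal-to-noise over triplicate slides.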 To be noted: fibrinogen-A647 binding fluorescence, higher = more signal.
Test [15] addresses Follistatin (Homo sapiens) (UniProt P19883). Description: FST protein binding to printed compounds – biochemical, small-molecule microarray, 635/667 nm fluorescence, primary screen (AID 1132). Conditions: 635 nm fluorescence, higher = more signal.
Test [16] has as its target Fibroblast growth factor 2 (Homo sapiens) (UniProt P09038). As to the kind of experiment: basic fibroblast growth factor binding to printed compounds – biochemical, small-molecule microarray, 635/667 nm fluorescence, primary screen (AID 1133). Conditions: FGF2, fluorescence 635/667, higher = more signal.
Test [17] can be described thus: JC-1 mitochondrial potential readout, lung cancer cells – cell-based, A549, JC-1 fluorescence, basal, 24 h, 100 nL, profiling panel (AID 1138).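 Further: A549 lung adenocarcinoma cells under basal conditions with no added stimulus; test concentration not given here.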 To be noted: higher = more signal.
Test [18] has as its system Lefty1. Description: Lefty1 protein binding to printed compounds – biochemical, small-molecule microarray, 635/667 nm fluorescence, primary screen (AID 1139). Conditions: fluorescence 635/667, higher = more signal.
Test [19] concerns wheat germ agglutinin (Triticum aestivum), Alexa647-labelled. Description: Alexa647-WGA lectin binding to printed small molecules – biochemical, small-molecule microarray, 635/667 nm fluorescence, artefact control for SMM control-protein annotation, profiling panel (AID 1140).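 Further: score merges 667 nm feature emission with signal to noise over triplicate slides.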 Conditions: WGA-A647 binding, 635 nm fluorescence, higher = more signal.
The target of test [20] is Luciferin 4-monooxygenase (Photinus pyralis) (UniProt P08659). Description: inhibition of purified Photinus pyralis luciferase – biochemical, luminescence, purified enzyme, 2006 set, primary screen (AID 1141).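 Further: cell-free assay with purified firefly luciferase at 100 ng per well in PBS; test concentration not given here.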 To be noted: purified firefly luciferase, SteadyGlo luminescence, 30 min; higher = more signal, called active from +8 up or from −8 down.

SMILES strings stand for the structures. The source made the active and inactive calls.

Chain of Albumin (Bos taurus) (P02769 whole entry, looked up): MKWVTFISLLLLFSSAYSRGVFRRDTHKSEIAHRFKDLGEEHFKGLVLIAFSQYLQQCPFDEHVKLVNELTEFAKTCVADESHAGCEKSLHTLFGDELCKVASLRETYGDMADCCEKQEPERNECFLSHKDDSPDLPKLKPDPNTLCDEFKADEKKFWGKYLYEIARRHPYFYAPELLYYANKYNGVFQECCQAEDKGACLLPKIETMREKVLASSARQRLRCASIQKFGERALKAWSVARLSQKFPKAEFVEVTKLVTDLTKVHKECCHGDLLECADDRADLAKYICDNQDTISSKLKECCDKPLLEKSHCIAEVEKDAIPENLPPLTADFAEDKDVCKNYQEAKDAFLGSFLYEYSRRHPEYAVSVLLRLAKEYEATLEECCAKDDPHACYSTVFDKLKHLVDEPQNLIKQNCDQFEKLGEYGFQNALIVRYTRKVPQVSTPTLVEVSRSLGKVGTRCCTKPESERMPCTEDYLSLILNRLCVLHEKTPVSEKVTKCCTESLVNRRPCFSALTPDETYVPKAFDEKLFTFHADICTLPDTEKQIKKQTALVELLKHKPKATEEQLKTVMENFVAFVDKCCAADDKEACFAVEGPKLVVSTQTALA
Chain of Focal adhesion kinase 1 (Homo sapiens) (Q05397 whole entry, looked up): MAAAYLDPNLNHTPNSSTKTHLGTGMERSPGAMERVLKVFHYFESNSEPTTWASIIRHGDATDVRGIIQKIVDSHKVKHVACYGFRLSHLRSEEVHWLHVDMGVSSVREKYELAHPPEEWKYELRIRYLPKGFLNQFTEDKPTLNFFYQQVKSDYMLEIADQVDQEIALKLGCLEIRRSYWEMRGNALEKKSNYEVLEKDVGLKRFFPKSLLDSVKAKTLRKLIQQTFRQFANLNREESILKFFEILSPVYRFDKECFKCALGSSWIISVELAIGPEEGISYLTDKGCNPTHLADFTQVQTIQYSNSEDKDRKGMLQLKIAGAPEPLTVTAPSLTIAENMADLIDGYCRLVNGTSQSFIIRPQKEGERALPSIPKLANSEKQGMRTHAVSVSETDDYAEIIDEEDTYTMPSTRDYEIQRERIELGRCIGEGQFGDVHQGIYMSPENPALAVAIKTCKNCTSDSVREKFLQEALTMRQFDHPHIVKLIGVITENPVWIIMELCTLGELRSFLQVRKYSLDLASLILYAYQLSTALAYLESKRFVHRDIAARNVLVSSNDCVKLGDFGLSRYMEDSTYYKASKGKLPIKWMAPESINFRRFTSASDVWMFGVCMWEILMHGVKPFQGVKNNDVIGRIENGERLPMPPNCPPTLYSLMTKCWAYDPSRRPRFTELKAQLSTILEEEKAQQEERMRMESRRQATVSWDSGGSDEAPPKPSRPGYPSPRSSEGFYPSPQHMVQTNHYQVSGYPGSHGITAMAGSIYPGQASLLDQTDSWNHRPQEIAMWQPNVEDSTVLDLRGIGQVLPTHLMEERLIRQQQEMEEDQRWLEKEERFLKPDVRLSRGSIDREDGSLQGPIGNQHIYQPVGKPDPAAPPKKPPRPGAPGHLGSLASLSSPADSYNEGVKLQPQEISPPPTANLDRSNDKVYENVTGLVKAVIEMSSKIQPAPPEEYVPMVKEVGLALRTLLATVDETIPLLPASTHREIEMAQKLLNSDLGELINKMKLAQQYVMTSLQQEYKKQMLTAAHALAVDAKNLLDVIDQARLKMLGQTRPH
Chain of Follistatin (Homo sapiens) (P19883 whole entry, looked up): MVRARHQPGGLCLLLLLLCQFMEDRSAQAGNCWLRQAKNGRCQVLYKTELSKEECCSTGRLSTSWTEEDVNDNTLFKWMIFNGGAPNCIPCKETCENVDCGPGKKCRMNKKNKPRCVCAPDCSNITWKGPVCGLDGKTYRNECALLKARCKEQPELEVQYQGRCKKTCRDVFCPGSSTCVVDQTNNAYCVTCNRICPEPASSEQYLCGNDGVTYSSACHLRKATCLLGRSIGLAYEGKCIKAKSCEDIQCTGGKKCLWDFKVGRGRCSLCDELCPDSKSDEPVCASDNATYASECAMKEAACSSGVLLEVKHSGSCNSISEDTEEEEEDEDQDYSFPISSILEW
Chain of Concanavalin-A (Canavalia ensiformis) (P02866 whole entry, looked up): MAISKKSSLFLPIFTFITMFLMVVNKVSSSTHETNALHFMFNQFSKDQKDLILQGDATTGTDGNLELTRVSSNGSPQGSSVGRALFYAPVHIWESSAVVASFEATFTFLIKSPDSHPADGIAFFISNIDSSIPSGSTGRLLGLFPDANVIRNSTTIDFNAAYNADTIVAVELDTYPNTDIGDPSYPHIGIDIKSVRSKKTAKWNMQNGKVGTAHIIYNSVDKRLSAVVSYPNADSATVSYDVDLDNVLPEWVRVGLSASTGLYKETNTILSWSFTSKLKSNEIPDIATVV
Chain of Luciferin 4-monooxygenase (Photinus pyralis) (P08659 whole entry, looked up): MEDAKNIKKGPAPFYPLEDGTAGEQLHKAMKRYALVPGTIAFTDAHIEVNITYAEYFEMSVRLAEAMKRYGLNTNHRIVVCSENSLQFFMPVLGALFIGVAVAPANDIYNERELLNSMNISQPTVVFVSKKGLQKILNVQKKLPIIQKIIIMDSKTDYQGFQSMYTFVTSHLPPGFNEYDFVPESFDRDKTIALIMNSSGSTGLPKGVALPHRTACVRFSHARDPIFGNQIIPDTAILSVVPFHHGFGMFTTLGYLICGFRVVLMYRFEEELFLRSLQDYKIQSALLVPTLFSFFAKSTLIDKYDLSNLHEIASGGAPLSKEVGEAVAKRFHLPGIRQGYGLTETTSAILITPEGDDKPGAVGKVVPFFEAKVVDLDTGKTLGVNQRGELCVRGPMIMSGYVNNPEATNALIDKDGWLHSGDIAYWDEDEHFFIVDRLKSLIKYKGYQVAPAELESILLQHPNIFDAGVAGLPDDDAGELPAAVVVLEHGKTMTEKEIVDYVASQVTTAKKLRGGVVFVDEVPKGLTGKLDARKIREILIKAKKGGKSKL
Chain of Fibroblast growth factor 2 (Homo sapiens) (P09038 whole entry, looked up): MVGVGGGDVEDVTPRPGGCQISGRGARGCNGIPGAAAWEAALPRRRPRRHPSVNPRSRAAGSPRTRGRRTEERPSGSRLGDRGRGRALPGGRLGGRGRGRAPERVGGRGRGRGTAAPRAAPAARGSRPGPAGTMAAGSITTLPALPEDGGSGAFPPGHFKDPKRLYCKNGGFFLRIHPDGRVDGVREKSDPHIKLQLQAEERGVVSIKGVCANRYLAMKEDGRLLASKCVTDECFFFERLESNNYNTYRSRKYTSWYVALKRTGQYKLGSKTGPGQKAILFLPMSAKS

On to `COC(=O)c1c(CC[C@@H](CO)NC(=O)N[C@H](Cn2cc(-c3cncn3C)nn2)C(C)C)oc(C(C)=O)c1C(=O)OC`, for which the composite z-score in [1] is 0.697; in [3] it was -0.0647; in test [4], -0.11; in [5], 0.514; in [6] it was 0.651; in [7] it was 0.203. Moreover, the composite z-score was 1.27 in [8]; 0.0779 in test [9]; 1.07 in test [10]; 1.15 in [11]; 0.722 in test [12]; -0.205 in test [13]. Moreover, the composite z-score in test [14] was -0.0397; in test [15], 0.415; in [16] it was 1.11; in test [18], 0.999; in test [19], -0.0889. The composite Z-score in test [2] was 0.24 (inactive). In addition, the z-score is -0.315 in test [17] and -0.263 (inactive) in test [20].

Turning to `CO[C@H]1COC(=O)CC=C[C@@H](C)COC(=O)[C@@H](C)NC(=O)CC=C[C@@H]1C`, the composite z-score in test [1] is -1.07; in test [3] it was -0.0345; in [4], -0.153; in test [5], -0.681; in [6] it was -0.736; in test [7], -0.495. The composite z-score is 0.787 in [8]; 1.59 in test [9]; -0.704 in test [10]; -0.505 in test [11]; -1.53 in test [12]; -1.02 in test [13]. The composite z-score in test [14] is -0.943; in test [15], 1.44; in test [16], 2.02; in [18], 1.73; in test [19], -0.673. Besides, in test [2], the composite Z-score was 2.3 (inactive). Moreover, the z-score in test [17] was 1.15; in test [20], -1.37 (inactive).

With `O=C(O)[C@@H]1Cc2c([nH]c3ccccc23)[C@@H](c2ccccc2)N1`, the composite z-score is 0.118 in [1]; -0.082 in test [3]; -0.0148 in test [4]; -0.0448 in [5]; 0.319 in test [6]; -0.0124 in test [7]. The composite z-score is -0.188 in test [8]; 0.379 in test [9]; 0.813 in test [10]; 0.247 in test [11]; 0.299 in test [12]; 0.948 in test [13]. Also, the composite z-score in test [14] was determined as 0.651; in test [15] it was 0.607; in test [16], 0.197; in test [18], 0.244; in [19] it was 0.0252. The composite Z-score in test [2] was 0.756 (inactive). The figures for the z-score in [17] and in test [20] were 0.375 and -0.0866 (inactive), respectively.

Regarding `C=C(CCCC)C(=O)CC[C@@H](OC(C)=O)c1ccccc1OCCO`, the composite z-score in [1] was -0.993; in test [3] it was -0.13; in [4] it was -0.117; in test [5] it was 0.638; in test [6] it was -0.429; in test [7], 1.23. For the same compound, the composite z-score in test [8] is -0.665; in test [9], -0.646; in test [10] it was -1.43; in [11], -0.848; in test [12], -0.806; in test [13], -0.523. Besides, the composite z-score in test [14] is -1.75; in test [15], -0.245; in [16], -0.508; in test [18] it was -0.0521; in [19] it was -0.788. The composite Z-score in [2] is 2.25 (inactive). For the same compound, the z-score in [17] is 0.846; in test [20], -1.33 (inactive).

As to `Cc1ccccc1C(O)C1C=CC2C(=O)N(c3ccccc3)C(=O)C2N1Nc1ccc(C#N)cc1` (stereo not given), the composite z-score is 1.04 in test [1]; 0.841 in test [3]; 0.417 in test [4]; 0.652 in [5]; 2.87 in test [6]; 1.37 in test [7]. The composite z-score came to 1.31 in test [8]; 0.632 in test [9]; 1.18 in test [10]; 2.68 in test [11]; 1.21 in [12]; 0.842 in [13]. The composite z-score in test [14] is 0.523; in [15], 0.683; in test [16], 0.302; in test [18] it was 0.0979; in test [19] it was 1. Besides, the composite Z-score in test [2] is 1.4 (inactive). The z-score was -0.638 in test [17] and -1.33 (inactive) in [20].
